From PubChem BioAssay (NCI)
About 83,000 compounds went through this panel and 20% of them were active in at least one assay; those are over-represented in the sample as a whole.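 Growth was measured after 48 h exposure to one concentration of compound in 96-well plates. Values under 10 count as active.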 Values without a mark were called inactive. Activity calls are given as the source filed them.

Experiments:
Experiment in all cases: NCI-60 one-dose screen, 48 h (100 = growth as untreated, 0 = no growth, -100 = all killed)
Conditions in all cases: 10 µM unless noted
DU-145 prostate = tested on: DU-145 prostate
K-562 leukemia = tested on: K-562 leukemia
MALME-3M melanoma = tested on: MALME-3M melanoma
MDA-MB-231 breast = tested on: MDA-MB-231 breast
RXF 393 renal = tested on: RXF 393 renal
SF-268 CNS = tested on: SF-268 CNS
SF-295 CNS = tested on: SF-295 CNS
SF-539 CNS = tested on: SF-539 CNS
UACC-257 melanoma = tested on: UACC-257 melanoma
M14 melanoma = tested on: M14 melanoma
HCT-15 colon = tested on: HCT-15 colon
HT29 colon = tested on: HT29 colon
SNB-75 CNS = tested on: SNB-75 CNS
SNB-19 CNS = tested on: SNB-19 CNS
U251 CNS = tested on: U251 CNS
PC-3 prostate = tested on: PC-3 prostate
SK-MEL-5 melanoma = tested on: SK-MEL-5 melanoma
UACC-62 melanoma = tested on: UACC-62 melanoma
LOX IMVI melanoma = tested on: LOX IMVI melanoma
SK-MEL-28 melanoma = tested on: SK-MEL-28 melanoma

Row | Compound | growth (DU-145 prostate) | growth (K-562 leukemia) | growth (MALME-3M melanoma) | growth (MDA-MB-231 breast) | growth (RXF 393 renal) | growth (SF-268 CNS) | growth (SF-295 CNS) | growth (SF-539 CNS) | growth (UACC-257 melanoma) | growth (M14 melanoma) | growth (HCT-15 colon) | growth (HT29 colon) | growth (SNB-75 CNS) | growth (SNB-19 CNS) | growth (U251 CNS) | growth (PC-3 prostate) | growth (SK-MEL-5 melanoma) | growth (UACC-62 melanoma) | growth (LOX IMVI melanoma) | growth (SK-MEL-28 melanoma)
1 | Cc1cccc(CC(=O)c2ccccc2)n1 | 100% | 81.8% | 92.1% | 89% | 91% | 95.5% | 85.4% | 96.8% | 92.7% | 85.5% | 93.2% | 82.1% | 84.6% | 88.7% | 89.6% | 80.5% | 96.6% | 74.7% | 76.5% | 105%
2 | C=CC(=O)Nc1cccc(Nc2nc(Nc3ccc(OCCOC(F)F)cc3)ncc2F)c1 | 34.7% | 19.9% | 46.3% | 66.3% | 9.55% (active) | 40.5% | 52.5% | 31.4% | 52.7% | 29% | 22.4% | 33.8% | 4.93% (active) | 55.7% | 30.1% | 40.7% | 79.6% | 24.1% | 18% | 68%
3 | CC(=O)Nc1ccc(OC(=O)c2ccccc2O)cc1 | 110% | 88.1% | 105% | 108% | 114% | 106% | 95.3% | 108% | 111% | 109% | 107% | 113% | 114% | 100% | 99.3% | 94.8% | 109% | 102% | 99.7% | 120%
4 | C[C@]12CC[C@@H]3c4ccc(O)c(N)c4CC[C@H]3[C@@H]1CC[C@@H]2O | 110% | 79.8% | 129% | 115% | 116% | 98.9% | 108% | 106% | 82.5% | 100% | 101% | 103% | 94.3% | 109% | 110% | 97.6% | 99.5% | 97.1% | 96.7% | 118%
5 | COc1ccc(-c2nn(-c3cccc(Cl)c3)cc2-c2cc(-c3ccc(Br)cc3)[nH]c(=O)c2C#N)cc1 | 56.5% | 81.8% | 69.1% | 60.8% | 75.3% | 89.1% | 99.1% | 81% | 93.4% | 81.4% | 71.1% | 108% | -37.1% (active) | 90.6% | 90% | 86% | 91% | 88% | 69.6% | 99.6%
6 | O=C(Nc1ccc(-n2cc(-c3ccncc3)c(-c3ccc(O)c(Cl)c3)n2)cc1)Nc1cc(C(F)(F)F)cc(C(F)(F)F)c1 | 80.6% | 57.6% | 92.1% | 78.3% | 27% | 70.8% | 19.6% | 62.4% | 90.3% | 55.6% | 61.1% | 97.2% | 72.2% | 47.6% | 37.7% | 50.4% | 54% | 64.1% | 51.4% | 76.8%
7 | COc1ccc(-c2nn(-c3ccc(NC(=O)c4ccc(Cl)c(C(F)(F)F)c4)cc3)cc2-c2ccncc2)cc1Cl | 45% | 0.122% (active) | 6.68% (active) | -29.6% (active) | -76% (active) | 14.5% | -30.3% (active) | 9.99% (active) | 51.2% | 13.3% | -26% (active) | -39.5% (active) | 31.1% | 42.7% | 13.5% | 23.2% | -69.3% (active) | -14.6% (active) | -63.9% (active) | 50.2%
8 | CC(=O)Nc1ccc([I+]c2ccc([N+](=O)[O-])cc2)cc1 | 107% | 69.3% | 43.6% | 113% | 129% | 99.4% | 118% | 101% | 90.4% | 83% | 100% | 81.3% | 90.5% | 109% | 81.1% | 82.3% | 80.6% | 81.1% | 90.5% | 106%
